Experiment [1] addresses Rap guanine nucleotide exchange factor 3 (Homo sapiens) (UniProt O95398). The experiment in a line: Confirmatory qHTS for agonist of cAMP-regulated guanine nucleotide exchange factor 3 (EPAC1) (AID 1645881).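 Further: EPAC1 catalysed release of BODIPY-GDP from Rap1B seen as fluorescence loss; 100% = effect of cAMP agonist control; nearly all actives have a fitted effect of over 75% in size.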 The conditions noted are these: EPAC1 Rap1B BODIPY-GDP exchange fluorescence; series mostly up to 154 µM. Background: In qHTS, concentration-response curves come from the screen itself.

Experiment [2] deals with Rap guanine nucleotide exchange factor 4 (Homo sapiens) (UniProt Q8WZA2). Briefly: Confirmatory qHTS for agonist of cAMP-regulated guanine nucleotide exchange factor 4 (EPAC2) (AID 1645884).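 Further: nucleotide exchange releases bodipy-GDP from Rap1 and this lowers its fluorescence; on the % scale 0 is the no-effect control and ±100 the full control effect; nearly all actives have a fitted effect of over 65% in size.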 The conditions noted are these: EPAC2 GEF activity, Rap1B-BODIPY-GDP fluorescence; series mostly up to 154 µM.
The target is the same in experiment [3]. The experiment in a line: Confirmatory qHTS for antagonist of cAMP-regulated guanine nucleotide exchange factor 4 (EPAC2) (AID 1645885). Further: nearly all actives have a fitted effect of over 25% in size. Further: potency means the concentration at half of the fitted maximal effect. On activity change, negative = inhibition: on the % scale 0 is the no-effect control and ±100 the full control effect. Conditions: EPAC2 Rap1B-BODIPY-GDP exchange fluorescence, biochemical; series mostly up to 12.7 µM.
The target in experiment [4] is Rap guanine nucleotide exchange factor 3 (Homo sapiens) (UniProt O95398). The experiment in a line: Counterscreen qHTS for antagonist of cAMP-regulated guanine nucleotide exchange factor 3 (EPAC1) (AID 1645888).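 Further: fluorescence loss as bound BODIPY-GDP is released from Rap1B; % of control where 0% means no effect.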 Conditions: Rap1B-BODIPY-GDP nucleotide exchange, fluorescence; series mostly up to 154 µM. The method, boiled down:
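Measured: fluorescence of BODIPY-GDP bound to Rap1B, which falls as exchange proceeds. Conditions include 50 uM competing GDP, 5 and 30 min reads, and a later cAMP challenge for antagonist detection.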

Records with an inconclusive call do not appear. Values without a mark were called inactive. Calls of active or inactive are those of the source. The call rests on the fitted dose curve; in most records, active means well fitted curve in the direction sought with a large enough effect; inconclusive means small, poorly fitted or top-dose-only effect, or another doubt; inactive means no such curve, though single readings can be large; an effect the other way counts as inactive or inconclusive.

These results are taken from PubChem BioAssay (NCATS).

Rap guanine nucleotide exchange factor 3 (Homo sapiens), sequence (O95398 whole entry, looked up): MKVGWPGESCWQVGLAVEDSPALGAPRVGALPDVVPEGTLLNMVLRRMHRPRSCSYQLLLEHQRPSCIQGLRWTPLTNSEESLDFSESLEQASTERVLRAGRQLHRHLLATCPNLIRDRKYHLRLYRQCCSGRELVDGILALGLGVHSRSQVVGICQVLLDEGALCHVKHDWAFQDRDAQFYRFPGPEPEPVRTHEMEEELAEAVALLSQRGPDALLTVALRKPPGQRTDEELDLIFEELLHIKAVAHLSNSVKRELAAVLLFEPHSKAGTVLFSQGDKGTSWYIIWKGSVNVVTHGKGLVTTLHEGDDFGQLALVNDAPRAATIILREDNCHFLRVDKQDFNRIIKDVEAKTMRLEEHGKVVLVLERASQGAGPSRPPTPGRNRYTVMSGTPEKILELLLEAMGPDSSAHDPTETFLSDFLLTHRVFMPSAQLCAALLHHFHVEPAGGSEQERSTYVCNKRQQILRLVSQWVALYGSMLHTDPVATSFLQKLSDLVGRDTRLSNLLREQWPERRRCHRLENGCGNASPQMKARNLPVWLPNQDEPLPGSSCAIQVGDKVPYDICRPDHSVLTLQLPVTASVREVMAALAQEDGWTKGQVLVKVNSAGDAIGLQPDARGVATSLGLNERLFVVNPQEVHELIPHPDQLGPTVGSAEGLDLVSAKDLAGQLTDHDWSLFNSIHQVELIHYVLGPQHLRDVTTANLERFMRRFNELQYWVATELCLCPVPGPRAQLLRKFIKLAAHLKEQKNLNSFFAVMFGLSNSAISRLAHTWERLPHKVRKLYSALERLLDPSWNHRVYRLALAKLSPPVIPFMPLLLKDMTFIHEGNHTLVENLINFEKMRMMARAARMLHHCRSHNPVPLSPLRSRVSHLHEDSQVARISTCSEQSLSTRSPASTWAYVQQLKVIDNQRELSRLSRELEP
Rap guanine nucleotide exchange factor 4 (Homo sapiens), sequence (Q8WZA2 whole entry, looked up): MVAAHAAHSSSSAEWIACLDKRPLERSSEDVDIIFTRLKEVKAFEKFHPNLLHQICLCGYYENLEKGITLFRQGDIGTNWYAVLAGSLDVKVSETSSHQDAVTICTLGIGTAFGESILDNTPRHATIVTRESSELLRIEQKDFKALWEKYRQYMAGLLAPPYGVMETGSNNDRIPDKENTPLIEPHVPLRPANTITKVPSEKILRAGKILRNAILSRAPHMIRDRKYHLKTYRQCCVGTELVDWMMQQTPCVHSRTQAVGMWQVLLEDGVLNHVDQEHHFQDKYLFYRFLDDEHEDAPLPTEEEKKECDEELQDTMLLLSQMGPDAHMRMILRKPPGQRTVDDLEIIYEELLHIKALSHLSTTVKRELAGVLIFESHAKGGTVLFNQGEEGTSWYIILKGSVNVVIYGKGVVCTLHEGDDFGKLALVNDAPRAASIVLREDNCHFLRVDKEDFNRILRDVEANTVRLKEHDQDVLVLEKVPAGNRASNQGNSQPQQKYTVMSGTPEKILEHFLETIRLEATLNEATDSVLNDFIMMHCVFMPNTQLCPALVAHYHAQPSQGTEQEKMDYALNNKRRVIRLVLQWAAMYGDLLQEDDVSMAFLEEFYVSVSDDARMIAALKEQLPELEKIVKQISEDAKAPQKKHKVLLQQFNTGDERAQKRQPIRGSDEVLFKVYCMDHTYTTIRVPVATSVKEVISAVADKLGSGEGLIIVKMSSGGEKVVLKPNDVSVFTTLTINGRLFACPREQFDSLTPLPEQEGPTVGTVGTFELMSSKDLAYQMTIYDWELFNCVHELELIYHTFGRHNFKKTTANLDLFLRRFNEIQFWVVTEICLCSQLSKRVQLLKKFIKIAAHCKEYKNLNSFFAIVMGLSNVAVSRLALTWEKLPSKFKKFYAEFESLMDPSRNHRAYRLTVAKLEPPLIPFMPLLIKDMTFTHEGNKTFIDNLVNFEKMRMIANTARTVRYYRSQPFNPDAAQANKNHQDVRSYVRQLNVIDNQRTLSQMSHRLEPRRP

With `Cc1ccc(C)c(-c2ccc(=O)n(C(C)C(=O)Nc3ccccc3C(F)(F)F)n2)c1` (configuration not stated), the Potency entry in experiment [1], in experiment [2] and in experiment [4] was “inactive” in each case. For the same compound, in experiment [3], the outcome is “inactive [at 12.7 µM]”.

Consider `COc1cccc(C(=O)Nc2nnc(-c3ccccc3)s2)c1OC`, for which the Potency entry in experiment [1], in experiment [2], in experiment [3] and in experiment [4] was “inactive” in each case.

Turning to `Cc1occc1-c1nnc(SCC(=O)c2cc3ccccc3oc2=O)o1`, the Potency entry in experiment [1] and in experiment [3] was “inactive” in each case. The activation in experiment [2] was -0.174% [at 17.1 µM, percent relative to cAMP agonist control]. The activity change, negative = inhibition in experiment [4] is -0.143% [at 30.8 µM].

Take `COc1cc(/C=C2\SC(=O)N(c3cccc(Cl)c3)C2=O)cc([N+](=O)[O-])c1O`: the Potency result in experiment [1], in experiment [2], in experiment [3] and in experiment [4] was “inactive” each time.

As to `O=C1NC(=O)C(=Cc2ccccc2[N+](=O)[O-])S1`, the Potency entry in experiment [1] and in experiment [3] was “inactive” each time. Moreover, the activation in experiment [2] was 5.36% [at 17.1 µM, percent relative to cAMP agonist control]. For the same compound, in experiment [4], the activity change, negative = inhibition was 0.254% [at 30.8 µM].

For `COc1ccc(NC(=O)Cn2ncc(Cl)c(Cl)c2=O)cc1S(=O)(=O)N1CCOCC1`, the Potency entry in experiment [1] and in experiment [3] was “inactive” in each case. Further, the activation in experiment [2] was -6.12% [at 17.1 µM, percent relative to cAMP agonist control]. Further, the activity change, negative = inhibition in experiment [4] is 1.4% [at 30.8 µM].

Turning to `O=C(COC(=O)C1(c2ccc(Cl)cc2)CCCC1)NCc1ccco1`, the Potency entry in experiment [1], in experiment [2] and in experiment [4] was “inactive” in each case. Also, in experiment [3], the Potency was 75.7 µM (active).

As to `CC(=O)c1ccc(OCc2nnn(CC(=O)NS(=O)(=O)c3ccc(C)cc3)c2-c2ccccc2)cc1`, the Potency result in experiment [1] and in experiment [3] was “inactive” in each case. In addition, the activation in experiment [2] was 1.38% [at 17.1 µM, percent relative to cAMP agonist control]. In experiment [4], the activity change, negative = inhibition was -5.72% [at 30.8 µM].

For `Clc1cccc(Cc2c(-c3ccco3)nc3ccc(Br)cn23)c1`, the Potency result in experiment [1] and in experiment [3] was “inactive” throughout. In experiment [2], the activation was 2.6% [at 17.1 µM, percent relative to cAMP agonist control]. The activity change, negative = inhibition in experiment [4] is -13.4% [at 30.8 µM].

For `C/C(=N\Nc1nc2ccccc2[nH]1)c1cc2ccccc2o1`, the Potency entry in experiment [1] and in experiment [3] was “inactive” each time. Further, the activation in experiment [2] is 1.22% [at 17.1 µM, percent relative to cAMP agonist control]. Further, the activity change, negative = inhibition in experiment [4] was -0.654% [at 30.8 µM].

Regarding `CC1CC(C)CN(C(=O)c2ccc3c(c2)N(Cc2ccccc2)CCS3)C1` (configuration not stated), the Potency entry in experiment [1] and in experiment [3] was “inactive” throughout. Further, in experiment [2], the activation is 14.1% [at 17.1 µM, percent relative to cAMP agonist control]. Further, the activity change, negative = inhibition in experiment [4] was 1.99% [at 30.8 µM].

With `CC(=O)Nc1ccc(N(C(=O)Cn2nnc3ccccc32)C(C(=O)NC2CCCC2)c2ccc(O)c(O)c2)cc1` (configuration not stated), the Potency result in experiment [1], in experiment [2] and in experiment [4] was “inactive” each time. Moreover, in experiment [3], the Potency was 95.3 µM (active).

On to `C[C@@]12C(=O)Nc3cc(F)ccc3C(=O)N1[C@H]1c3cc(Br)ccc3OC[C@@H]1[C@@H]2c1ccccc1`, for which the Potency entry in experiment [1], in experiment [2], in experiment [3] and in experiment [4] was “inactive” in each case.
